This is a sample that favours compounds with a hit; in the whole collection about 8% have one here.
MARV entry inh: Marburg virus entry inhibition; Potency, µM (doses to about 37.8 µM), without a hit: top-dose activity change, negative = inhibition, usual class: inhibitors; Marburg virus pseudotyped entry inhibition, cell reporter; hit rate 1.8% among 300,000; calls by dose curve; tested in HEK293 cells; also: potency is read from the fitted curve at half-maximal effect; % is scaled to controls: 0 for no effect and ±100 for the full control effect
HCMV inh: inhibitors of human cytomegalovirus. activity change, negative = inhibition, % at 57.5 µM. AID 1259415. HFF cells, HCMV-luciferase reporter, 72 h; stronger effect = lower value. hit rate 4.5% among 410,000; in the data active = activity change below about -60%; inconclusive = no clear call, values can overlap the other calls; inactive = above about -39%; also: % is scaled to controls: 0 for no effect and ±100 for the full control effect
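Luciferase read-out from HCMV-luciferase-infected HFFs (MOI 1 PFU/cell) 72 h post infection at 37C; compounds added after 16 h cell attachment; activity normalized between buffer-only basal and Salinomycin (10uM) inhibitor controls.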
FMDV inh: foot and mouth disease virus antiviral activity; AID 1159524; FMDV antiviral cell-based qHTS; hit rate 1.2% among 410,000; Potency, µM (doses to about 57.9 µM), for the others: at the highest dose activity change, negative = inhibition, hits mostly inhibitors; calls by dose curve; tested in HEK293T cells; also: read-out not given here; potency is read from the fitted curve at half-maximal effect; % is scaled to controls: 0 for no effect and ±100 for the full control effect; nearly all actives have a fitted effect of over 45% in size
HCV inhibitor: inhibitors of hepatitis C virus infection | Huh7.5.1 HCVcc-Cre infection, luciferase reporter, 44 h | hit rate 3.4% among 340,000 | AID 651820 | Potency, µM (titrated, usually from 41.8 µM), inactives show at the top dose activity change, negative = inhibition, usual class: inhibitors; active = well fitted inhibition curve with a large enough effect; inconclusive = small, poorly fitted or top-dose-only effect, or another doubt; inactive = no such curve, though single readings can be large or run the other way; also: potency is read from the fitted curve at half-maximal effect; % is scaled to controls: 0 for no effect and ±100 for the full control effect
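Infectious HCV cell culture screen: compound-treated cells (1,000/well, pre-plated 4 h) are infected with HCVcc-Cre at roughly 0.5 moi and grown 44 h. Infection is quantified by luciferase signal after 15 min substrate incubation at room temperature.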
SARS PLpro yeast: SARS-CoV PLP inhibition in yeast; S. cerevisiae expressing SARS-CoV PLpro, growth rescue; hit rate 0.19% among 330,000; Potency, µM (titrated, usually from 32.9 µM), for inactives: at the top dose activity, positive = growth rescue, hits mostly activators; AID 485353; calls by dose curve; also: potency is read from the fitted curve at half-maximal effect; 0% is about no effect; nearly all actives have a fitted effect of over 55% in size
Lassa entry inh: Lassa virus entry inhibition. hit rate 1.2% among 300,000. Lassa virus pseudotype entry inhibition, cell reporter. Potency, µM (doses to about 37.9 µM), for inactives: top-dose activity change, negative = inhibition, hits mostly inhibitors. AID 540256; calls by dose curve; tested in HEK293 cells; also: potency is read from the fitted curve at half-maximal effect; % is scaled to controls: 0 for no effect and ±100 for the full control effect; nearly all actives have a fitted effect of over 50% in size
* marks the source's active call; other numbers are inactive results; ! = not active in a repeat; [ ] = another dose, or the depositor's remark.

How did O=S(=O)(c1ccc(SCc2ccccc2F)nc1)N1CCCC1 do in these assays?
HCMV inh: -2; FMDV inh: -6%; HCV inhibitor: inconclusive; SARS PLpro yeast: 0%

What do the screens show for `CN(C)c1nc(-c2ccccc2)ncc1S(=O)(=O)c1ccccc1`?
HCMV inh: 40; FMDV inh: 3%; HCV inhibitor: inconclusive; SARS PLpro yeast: -2%

What do the screens show for `COc1ccc(NC(=O)C2Cc3c(-c4ccc(Cl)cc4)ccnc3O2)cc1OC` (centres undefined)?
HCMV inh: -78*; FMDV inh: inconclusive

How did Cc1ccc(S(=O)(=O)N(CC(=O)NCc2ccco2)C2CCCCC2)cc1 do in these assays?
MARV entry inh: -13%; HCMV inh: 64; HCV inhibitor: 3.5µM*; SARS PLpro yeast: -14%; Lassa entry inh: -20%

Results for O=C(CCN1C(=O)/C(=C/c2ccccc2)SC1=S)NNC(=O)c1ccncc1 ?
MARV entry inh: -19%[46.1 µM]; HCMV inh: inconclusive; FMDV inh: -18%; HCV inhibitor: 7%; SARS PLpro yeast: -1%; Lassa entry inh: 29%[46.1 µM]

What do the screens show for `O=C(Nc1cccc(S(=O)(=O)N2CCCCC2)c1)Nc1ccc(Cl)cc1Cl`?
MARV entry inh: inconclusive; HCMV inh: -100*; FMDV inh: inconclusive; HCV inhibitor: inconclusive; SARS PLpro yeast: -7%; Lassa entry inh: inconclusive

Results for Cn1c(C(=O)N2CCN(c3nc4ccccc4s3)CC2)cc2sccc21 ?
MARV entry inh: -28%; HCMV inh: -74*; FMDV inh: inconclusive; HCV inhibitor: -12%; SARS PLpro yeast: 3%; Lassa entry inh: -1%

Results for O=C(c1cc(-c2ccccc2)nc2ccccc12)N1N=C(C(F)F)CC1(O)C(F)F (centres undefined) ?
MARV entry inh: -1%; HCMV inh: 15; FMDV inh: 3%; HCV inhibitor: -3%; SARS PLpro yeast: -2%; Lassa entry inh: inconclusive

Results for O=C1N=C2C=CC(Cl)=CC2C(c2ccccc2)=N1 (centres undefined) ?
MARV entry inh: 9%

What do the screens show for `C[C@@H]1C=CCC(=O)OC[C@H](C)C(=O)OC[C@H]2O[C@H]1C=C[C@H]2O`?
MARV entry inh: -14%[14.2 µM]

Results for CSc1nsc(SCC(=O)Nc2ccc(Cl)c(C(=O)O)c2)n1 ?
MARV entry inh: -4%[46.1 µM]; HCMV inh: 52; FMDV inh: 6%; HCV inhibitor: -1%; SARS PLpro yeast: 1%

Results for COCc1ccc(CN2CCCC(C(=O)Nc3ccc(-c4cccc(OC)c4)cc3)C2)o1 (centres undefined) ?
HCMV inh: inconclusive; FMDV inh: -16%; HCV inhibitor: 10µM*; SARS PLpro yeast: inconclusive

What do the screens show for `COc1ccc2c(c1)CCc1cnc(N)nc1-2`?
MARV entry inh: inconclusive; HCMV inh: -68*; FMDV inh: 29%; HCV inhibitor: inconclusive; SARS PLpro yeast: 0%; Lassa entry inh: 1%

How did Cc1nn(CC(=O)N2CCN(c3ccccn3)CC2)c(=O)c2cc3sccc3n12 do in these assays?
FMDV inh: -13%; HCV inhibitor: inconclusive; SARS PLpro yeast: 19%

How did O=c1c2cc(N3CCOCC3)ccc2[nH]c(=S)n1CCCN1CCCCCC1 do in these assays?
MARV entry inh: 18µM*; HCMV inh: 11; FMDV inh: -12%; HCV inhibitor: inconclusive; SARS PLpro yeast: 3%; Lassa entry inh: -2%

What do the screens show for `O=C(Nc1ccc2ccccc2c1)c1cc(F)c(F)cc1Cl`?
MARV entry inh: 7.1µM*; HCMV inh: 37; FMDV inh: 31%; HCV inhibitor: -29%; SARS PLpro yeast: 1%; Lassa entry inh: inconclusive

How did CCOC(=O)c1cc(C#N)c(N2CCCNCC2)nc1C(F)(F)F do in these assays?
HCMV inh: 1; FMDV inh: -9%; HCV inhibitor: 16µM*; SARS PLpro yeast: 0%

Results for CCNc1ncc2nc(-c3ccc(OC)cc3)c(=O)n(CCOC)c2n1 ?
FMDV inh: -11%

What do the screens show for `O=C1C(=Cc2ccc(F)cc2)CCc2ccccc21`?
HCMV inh: -1; FMDV inh: -6%

How did c1ccc(-n2ncc3c(NCCCN4CCOCC4)ncnc32)cc1 do in these assays?
MARV entry inh: inconclusive; HCMV inh: 167; FMDV inh: 46%; HCV inhibitor: -16%; SARS PLpro yeast: 3%; Lassa entry inh: inconclusive

Results for Cc1nc2ccccc2n1CC(=O)OCC(=O)NC1CC1 ?
MARV entry inh: 0%[46.1 µM]; HCMV inh: -8; FMDV inh: 1%; HCV inhibitor: -8%; SARS PLpro yeast: 4%; Lassa entry inh: -2%

What do the screens show for `O=[N+]([O-])c1cc(-c2nc(-c3ccccc3)no2)ccc1N1CCOCC1`?
MARV entry inh: inconclusive; HCMV inh: 35; FMDV inh: -9%; Lassa entry inh: -2%[46.1 µM]

What do the screens show for `COc1ccc(-c2csc3ncnc(NCCO)c23)cc1`?
HCMV inh: -87*; FMDV inh: inconclusive; HCV inhibitor: inconclusive; SARS PLpro yeast: 2%

What do the screens show for `Cc1ccnc(SC2CC(=O)N(c3ccc(F)cc3)C2=O)n1` (centres undefined)?
MARV entry inh: 2%; HCMV inh: -20; FMDV inh: -3%; HCV inhibitor: 14%; SARS PLpro yeast: -1%; Lassa entry inh: 15%

How did CC(=O)Nc1ccc(NC(=O)c2ccc(C)c(S(=O)(=O)Nc3cccc(C)c3)c2)cc1 do in these assays?
MARV entry inh: 6.3µM*; HCMV inh: -36; FMDV inh: 41%; HCV inhibitor: 13µM*; SARS PLpro yeast: 1%; Lassa entry inh: -1%[46.1 µM]

What do the screens show for `COc1ccccc1NC(=O)Nc1cnccn1`?
MARV entry inh: 19%[46.1 µM]; HCMV inh: -15; FMDV inh: -1%; HCV inhibitor: -13%; SARS PLpro yeast: 0%; Lassa entry inh: inconclusive

How did COc1ccc(C(=O)C=Cc2ccc(OCc3ccccc3)c(OC)c2)cc1OC do in these assays?
HCMV inh: -8; FMDV inh: inconclusive

Results for COc1ccc2c(c1OC)C(=O)N1C2SC(C)(C)[C@H]1C(=O)NCC(C)C (some centres undefined) ?
HCMV inh: 33; FMDV inh: -14%; HCV inhibitor: 14%; SARS PLpro yeast: -2%

What do the screens show for `COc1cc2c(cc1NC(=O)c1ccncc1)oc1ccccc12`?
MARV entry inh: -1%; FMDV inh: 11%; HCV inhibitor: inconclusive; SARS PLpro yeast: -7%; Lassa entry inh: 13%

How did COc1ccc(N2CCN(C(=O)c3oc4ccccc4c3NC(=O)CCc3cc(OC)no3)CC2)cc1 do in these assays?
MARV entry inh: -18%[46.1 µM]; HCMV inh: -9; FMDV inh: 25µM*; HCV inhibitor: inconclusive; SARS PLpro yeast: 0%; Lassa entry inh: -21%[46.1 µM]

Assay outcomes (PubChem BioAssay)
